Source: PubChem
Only some compounds are listed: those with a hit (about 12% of all), similar ones and a draw of the others.
Sm TGR inh = blocks Schistosoma mansoni thioredoxin glutathione reductase. Potency, µM (series often up to 114 µM), hits mostly inhibitors. Q962Y6. purified TGR, DTNB reduction, TNB absorbance 405 nm. actives 3% (n = 360,000); further: nearly all actives have a fitted effect of over 60% in size
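First, TGR (20 nM dispensed) and NADPH were mixed with compound. Second, a 15 min room-temperature incubation followed. Third, further NADPH and then DTNB were added to start the reaction. Finally, TNB absorbance was monitored kinetically.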
Pf growth 48h = P. falciparum growth inhibition at 48 hours (one generation); Potency, µM (titrated, usually from 28.7 µM), most hits filed as inhibitors; P. falciparum luciferase growth in erythrocytes, 48 h; actives 5.9% (n = 310,000)
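First compound was added to culture medium, then infected red cells at 0.1% parasitemia and 2% hematocrit (final). After incubation at 37 C under 5% CO2, luciferase detection reagent was dispensed and light output recorded.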
Pf growth 96h = P. falciparum growth inhibition at 96 hours; P. falciparum luciferase reporter growth, 96 h; Potency, µM (top dose mostly 28.7 µM), hits mostly inhibitors; actives 6.9% (n = 320,000); AID 504834
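Infected RBCs, 2% Hct / 0.05% parasitemia final; luciferase-reporter P. falciparum; cpd 96 h, 37 C, 5% CO2; luciferase detection reagent; luminescence.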
SARS PLpro yeast = inhibitors of SARS-CoV papain-like protease in yeast; S. cerevisiae expressing SARS-CoV PLpro, growth rescue; Potency, µM (doses to about 32.9 µM), usual class: activators; actives 0.19% (n = 330,000); AID 485353; calls by dose curve; further: nearly all actives have a fitted effect of over 55% in size
Each line names hits and unclear results; the compound was inactive in the other large screens. Unless noted, the call rests on the fitted dose curve; in most records, active means well fitted curve in the direction sought with a large enough effect; inconclusive means small, poorly fitted or top-dose-only effect, or another doubt; inactive means no such curve, though single readings can be large; an effect the other way counts as inactive or inconclusive.

C=C(c1ccccc1C)[n+]1ccccc1	Pf growth 48h 4.65µM, Pf growth 96h 1.65µM
Cc1c(C)c2c(OCC(=O)NCc3ccncc3)cc3c(c2oc1=O)CCC(C)(C)O3	Pf growth 48h inconclusive, Pf growth 96h 2.9µM
COc1cccc2c1oc1c(SCc3nc4ccccc4[nH]3)nc(C)nc12	none (no result: Sm TGR inh, Pf growth 48h, Pf growth 96h)
Cc1c(C)c2c(OCC(=O)N[C@@H](C)C(=O)O)cc3c(c2oc1=O)CCC(C)(C)O3	none
COc1cc2c3c(c1)C1(C(=O)N3C(C)(C)C=C2C)C(C#N)=C(N)Oc2cc(C)oc(=O)c21 (stereo not drawn)	Pf growth 48h 5.86µM
CC(=O)Nc1ccc(NC(=O)CC2SC(=O)N(CC(=O)c3ccccc3)C2=O)cc1 (stereo not drawn)	Pf growth 96h 10µM
COC(=O)CC1Oc2ccc(F)cc2-n2cc(-c3ccc(Cl)cc3)nc21 (stereo not drawn)	none (no result: Pf growth 48h, Pf growth 96h, SARS PLpro yeast)
COc1cccc(CN2C(=O)c3ccccc3Sc3ccc(C(=O)N(C)Cc4ccccc4)cc32)c1	none (no result: Pf growth 48h, Pf growth 96h, SARS PLpro yeast)
Cn1c(/C=C/c2ccc(Cl)cc2)c([N+](=O)[O-])c(=O)n(C)c1=O	Pf growth 48h inconclusive
O=C(Nc1ccc(CN2CCCCC2)cc1)c1sc2ccccc2c1Cl	Pf growth 96h inconclusive
CCCC1CCC(C(=O)Nn2cnc3ccccc3c2=O)CC1 (stereo not drawn)	Pf growth 96h 2.1µM
O=C(NCC1CCN(Cc2ccccc2Cl)CC1)c1cc2ccc3cccnc3c2[nH]1	none (no result: Pf growth 48h, Pf growth 96h, SARS PLpro yeast)
Cc1oc2c(cc(NS(=O)(=O)c3ccc(C(C)C)cc3)c3ccccc32)c1C(=O)O	Sm TGR inh inconclusive, Pf growth 96h inconclusive
O=c1[nH]c(N2CCOCC2)nc2c1CCCC2	Pf growth 96h inconclusive
CCOc1ccc(-n2c(SC(C)C(=O)OC)nc3c([nH]c4ccccc43)c2=O)cc1 (stereo not drawn)	none (no result: Pf growth 48h, Pf growth 96h, SARS PLpro yeast)
Cc1ccc(NC(=O)CSCC(=O)NCc2cccc(C(F)(F)F)c2)cc1	none
CCCCn1c(SCC(N)=O)nc2ccc(N3CCOCC3)cc2c1=O	none
COc1ccccc1CNC(=O)C1CCN(S(=O)(=O)c2ccc3c(ccn3C)c2)CC1	none (no result: Pf growth 48h, Pf growth 96h, SARS PLpro yeast)
O=[N+]([O-])c1ccc2c(c1)C(N1CCOCC1)/C(=C/COc1ccc3ccccc3c1Br)O2 (stereo not drawn)	Pf growth 48h 6.57µM, Pf growth 96h inconclusive
Cc1ccc(-n2c(C)cc(=O)cc2C)cc1[N+](=O)[O-]	none
COc1ccc(N2C(=O)/C(=C/c3ccc(OC)c(OC)c3)C(=O)NC2=S)cc1	Sm TGR inh 10µM
CCc1noc(C)c1C(=O)N1CC(C)SC1=Nc1ccc(Cl)cc1 (stereo not drawn)	Pf growth 48h 10.4µM, Pf growth 96h 13.1µM
CCCCC(=O)N/N=C/c1ccc(-c2ccc([N+](=O)[O-])cc2)o1	Pf growth 96h 9.28µM
CCCc1nc2ccccc2c(C(=O)OCC(=O)NC2CC2)c1CC	none (no result: Sm TGR inh, Pf growth 48h, Pf growth 96h)
CCCCCCCCCn1c2c(c(=N)c3c1CCC3)CCC2	Sm TGR inh inconclusive, Pf growth 48h 0.29µM, Pf growth 96h 0.13µM
CN(C(=O)c1ccccc1C(=O)OCC(=O)c1ccc(F)cc1)c1ccccc1	Pf growth 48h 8.3µM, Pf growth 96h inconclusive
c1ccc(OCCN2CCN(Cc3nc(-c4ccc5c(c4)OCO5)no3)CC2)cc1	Pf growth 96h 15µM
COc1ccc(OC)c2c(C)c(C)[nH]c12	Sm TGR inh 32µM, Pf growth 48h inconclusive
O=c1c2oc3ccccc3c2ncn1Cc1ccc(Br)cc1	none (no result: Pf growth 48h, Pf growth 96h, SARS PLpro yeast)
C/C(=N\NC(=O)c1ccccc1O)c1ccc(Br)s1	Pf growth 48h 13µM
Cc1c(NS(=O)(=O)c2cc(C(=O)NCCN(C)C)ccc2Cl)c(=O)n(-c2ccccc2)n1C	none (no result: Pf growth 48h)
CN(Cc1ccc(F)cc1)Cc1nc(-c2ccccc2)no1	Sm TGR inh inconclusive, Pf growth 96h 10.4µM
